Assay results taken from the supplement of paper PMC11482750.
± gives the standard deviation of the averaged measurements.

compound: CCC/C=C/C=O [trans-2-hexenal]; assay: control-subtracted net OSN firing rate; higher = stronger neuronal activation; settings: odorant dilution (vol/vol): 1/100
Protocol: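 Single sensillum recordings from olfactory sensory neurons. The neurons sit in the maxillary palp or antennal sensilla of D. melanogaster (wild type, mutants, or at1 empty-neuron lines expressing Or42a homologs or the A181D S307P mutant) and of four Scaptomyza species. Each odorant was given as a 1 s pulse from 20 µl loaded on filter paper at 1:100 vol/vol, diluted in mineral oil (γ-hexalactone in DMSO). Spikes were counted in a 0.5 s window starting 0.2 s after onset, background was subtracted, the count was doubled, and the mean solvent-control response was subtracted.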

Row | Target | control-subtracted net OSN firing rate [spikes/s]
1 | S. montana pb3b-like | 8.33 ± 8.7
2 | S. flava pb1b-like | -17.7 ± 8.2
3 | S. flava pb3a-like | -3.33 ± 9.6
4 | S. pallida pb1b-like | -6.67 ± 7.2
5 | S. hsui pb1b-like | -16.3 ± 10
6 | S. pallida pb1a-like | 103 ± 25
7 | S. pallida pb2a-like | 8.33 ± 6
8 | S. hsui pb2b-like | 15 ± 15
9 | S. hsui pb3a-like | 147 ± 24
10 | S. montana pb3a-like | 3 ± 5.5
11 | Or67dGal4, UAS-Dmel Or42a at1 | 110 ± 52
12 | S. flava pb1a-like | 152 ± 26
13 | S. hsui pb3b-like | -5 ± 4.2
14 | Canton-S (D. melanogaster) pb3a | 0.167 ± 5.6
15 | S. hsui pb1a-like | 115 ± 18
16 | Canton-S (D. melanogaster) pb2a | 4.86 ± 9.6
17 | S. montana pb2a-like | 1 ± 8.5
18 | S. flava pb2a-like | 1.67 ± 6.6

Row | Target | control-subtracted net OSN firing rate [spikes/s]
19 | Canton-S (D. melanogaster) pb1b | -5.33 ± 9
20 | S. montana pb1a-like | 145 ± 34
21 | S. flava pb3b-like | 26 ± 42
22 | Or67dGal4, UAS-Spal Or42a at1 | 205 ± 10
23 | S. montana pb1b-like | -11.3 ± 8.9
24 | S. pallida pb2b-like | 6.67 ± 10
25 | Or67dGal4, UAS-Sfla Or42a4 at1 | 179 ± 43
26 | S. pallida pb3a-like | 109 ± 24
27 | S. montana pb2b-like | 5.67 ± 5.1
28 | Or67dGal4, UAS-Sfla Or42a2 at1 | 3.14 ± 12
29 | S. pallida pb3b-like | -10 ± 14
30 | Canton-S (D. melanogaster) pb2b | 0.857 ± 11
31 | S. hsui pb2a-like | 10 ± 12
32 | Or67dGal4, UAS-Sfla Or42a3 at1 | 144 ± 32
33 | Canton-S (D. melanogaster) pb3b | -0.833 ± 5.7
34 | Canton-S (D. melanogaster) pb1a | 124 ± 31
35 | S. flava pb2b-like | 15 ± 14
